In PubChem BioAssay (NCI):
About 79,000 compounds went through this panel and 15% of them were active in at least one assay; those are over-represented in the sample as a whole. Values without a mark were called inactive. Calls of active or inactive are those of the source. No stated cut-off is given here; in the data, active means growth inhibition above about 70%; inactive means the rest.

Assay: NCI Yeast Anticancer Drug Screen. Data for the bub3 strain (AID 167)
Conditions: S. cerevisiae bub3 mutant strain, stronger effect = higher value
Experimental: Growth inhibition of yeast strains with defined genetic alterations is measured as a screen for potential anti-cancer activity. Selected strains with alterations in DNA damage repair or cell cycle control were exposed to compounds and growth inhibition was measured relative to vehicle treated controls. The strain used in this assay is bub3

[1] = at 5.0 µM (retest, dose inferred, filed as 0.5)
[2] = at 50.0 µM (retest, dose inferred, filed as 5.0)

Compound | growth inhibition [1] | growth inhibition [2] | growth inhibition (at 50.0 µM)
Cc1ccccc1N=Nc1ccccc1 | 48% | 98% (active) | 99.3% (active)
CCOSc1ccccc1 | 0% | 74% (active) | 20.6%
CCOC(=O)c1c(N)c(=O)n2c3c(cccc13)CC2 | -1% | 79% (active) | 96.8% (active)
CCC(c1ccc(Cl)cc1)C(C#N)c1ccccc1 (configuration not stated) | 1% | 3% | 40.4%
CCOC(=O)C(=NNc1ccccc1)C(=O)OCC | -1% | 27% | 46.9%
O=C(c1ccc([N+](=O)[O-])cc1)C(Br)C(Br)c1ccnc2ccccc12 (configuration not stated) | 3% | 86% (active) | 98.8% (active)
CSc1nc2nn(Cc3ccccc3)cc2c(=O)[nH]1 | 27% | 47% | -9.9%
COC(=O)C1C(C(=O)OC)C2(OC(c3ccc(Cl)cc3)=CC2=O)C12OC(c1ccc(Cl)cc1)=CC2=O (configuration not stated) | -1% | 90% (active) | 92% (active)
CCN1CCC(O)(/C=C/c2ccc(Cl)c(Cl)c2)C(C(=O)/C=C/c2ccc(Cl)c(Cl)c2)C1 (configuration not stated) | 99% (active) | 99% (active) | 99% (active)
COc1cc(-c2nn3c(=O)n(-c4ccc(Cl)cc4)c(=O)nc3s2)cc(OC)c1OC | 1% | 17% | 3.3%
Cc1c2ccccc2c(=O)n2c(-c3ccccn3)cccc12 | -26% | -17% | 30.8%
CN(C)CCC[Si]1(C)c2ccccc2CCc2ccccc21 | -8% | 6% | 71.3% (active)
OC1CN(C2CCCCC2)CC1C1(O)CCN(C2CCCCC2)C1 (configuration not stated) | 1% | 15% | -5.85%
CCN1CCC(O)(/C=C/c2ccccc2)C(C(=O)/C=C/c2ccccc2)C1 (configuration not stated) | 8% | 94% (active) | 98.9% (active)
